For 20 molecules, growth inhibition, inhibition and outcome results are on record in PubChem BioAssay.

For orientation: inhibition means the drop in the measured response relative to a control, in per cent.

Test [1] in a line: antimalarial activity against Dd2 strain (AID 2302;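 active = growth inhibition above 50% at the single 2 µM test dose, taken to imply half-maximal potency below 2 µM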;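 also: 0% = DMSO untreated growth and 100% = chloroquine plus artemisinin killed control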). Conditions: P. falciparum Dd2 in RBCs, LDH growth readout, 72 h; at 2 µM; hits give high values.
The nature of test [2]: human hepatoma cell viability loss – ATP luminescence, cytotoxicity control for P. falciparum antimalarial project, primary screen (AID 2303;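 active = inhibition above 50%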;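 also: 0% = DMSO wells and 100% = digitonin-killed cells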). Conditions: HepG2 viability, 24-48 h, at 10 µM, hits give high values.
The target of test [3] is L-lactate dehydrogenase (Plasmodium falciparum (isolate CDC / Honduras)) (UniProt Q27743). Briefly: PfLDH activity inhibition – cell lysate, 3D7 strain, counter-screen for P. falciparum growth inhibition project (AID 2304).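 Also: 0% = vehicle and 100% = reference inhibitor.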 Conditions: P. falciparum 3D7 crude extract, LDH APAD/NBT absorbance; at 2 µM; hits give high values.
Test [4] in a line: inhibition of 3D7 malaria parasite growth – strain 3D7 (AID 2306).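 Also: 0% = DMSO wells and 100% = chloroquine plus artemisinin control wells.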 Conditions: P. falciparum 3D7 erythrocytic growth, LDH absorbance, 72 h; at 2 µM; hits give high values.
For test [5], the target named is Calcium-dependent protein kinase 1 (Plasmodium falciparum (isolate 3D7)) (UniProt P62344). Briefly: PfCDPK1 kinase inhibitors, biochemical, TCAMS library (AID 1159585; cut-off not given, nearly all actives have IC50 up to about 0.98 µM;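 also: inhibitors leave more ATP so luminescence rises with inhibition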). Conditions: recombinant PfCDPK1, Kinase-Glo ATP depletion luminescence. (Kinase-Glo measures the ATP left after a reaction by luminescence.)
The target in test [6] is Plasmodium falciparum protein kinase 6 (PK6, PF3D7_1337100) (UniProt Q8IDW1). The test is described as follows: PfPK6 kinase inhibitors, biochemical, TCAMS library (AID 1159586). Conditions: recombinant PfPK6, Kinase-Glo ATP depletion luminescence.
Test [7] addresses Protein kinase 7 (PK7), Plasmodium falciparum 3D7 (PF3D7_0213400) (UniProt Q7YTF7). The test is described as follows: inhibition of Plasmodium PK7 catalytic activity – biochemical, TCAMS antimalarial set, Kinase-Glo luminescence (AID 1159587). Conditions: recombinant PfPK7, Kinase-Glo ATP depletion luminescence.
Test [8] deals with Calcium-dependent protein kinase 4 (Plasmodium falciparum (isolate 3D7)) (UniProt Q8IBS5). Briefly: PfCDPK4 kinase inhibitors, biochemical, TCAMS library (AID 1159588; cut-off not given, nearly all actives have IC50 up to about 0.91 µM). Conditions: recombinant PfCDPK4, Kinase-Glo ATP depletion luminescence.

Values without a mark were called inactive. For some of these results: Potency and affinity values are given separately. Calls of active or inactive are those of the source. Unless noted, no rule for the calls is given here.

Calcium-dependent protein kinase 1 (Plasmodium falciparum (isolate 3D7)), sequence (P62344 whole entry, looked up): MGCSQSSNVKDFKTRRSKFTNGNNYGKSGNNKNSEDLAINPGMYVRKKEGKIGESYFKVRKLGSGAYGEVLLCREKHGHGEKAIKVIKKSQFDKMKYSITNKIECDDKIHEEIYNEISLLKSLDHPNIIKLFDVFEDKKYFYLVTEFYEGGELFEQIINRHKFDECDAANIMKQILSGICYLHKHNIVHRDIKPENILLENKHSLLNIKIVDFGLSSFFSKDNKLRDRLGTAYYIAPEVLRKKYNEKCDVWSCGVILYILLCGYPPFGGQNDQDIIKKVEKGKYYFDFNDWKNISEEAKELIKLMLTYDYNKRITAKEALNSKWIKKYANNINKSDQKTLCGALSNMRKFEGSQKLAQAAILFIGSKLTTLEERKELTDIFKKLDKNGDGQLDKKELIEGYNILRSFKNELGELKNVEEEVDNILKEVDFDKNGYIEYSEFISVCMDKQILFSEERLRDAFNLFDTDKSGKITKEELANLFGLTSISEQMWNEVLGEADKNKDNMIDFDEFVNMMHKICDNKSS
Plasmodium falciparum protein kinase 6 (PK6, PF3D7_1337100), sequence (Q8IDW1 1-305): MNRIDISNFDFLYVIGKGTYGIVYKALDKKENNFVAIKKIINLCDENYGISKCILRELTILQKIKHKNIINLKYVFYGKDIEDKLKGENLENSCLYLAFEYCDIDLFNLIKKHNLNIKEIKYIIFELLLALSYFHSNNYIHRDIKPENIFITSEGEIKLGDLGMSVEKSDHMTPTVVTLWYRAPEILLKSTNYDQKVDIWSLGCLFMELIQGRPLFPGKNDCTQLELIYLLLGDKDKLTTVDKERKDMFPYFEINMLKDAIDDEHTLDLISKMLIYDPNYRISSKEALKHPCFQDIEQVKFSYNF
Calcium-dependent protein kinase 4 (Plasmodium falciparum (isolate 3D7)), sequence (Q8IBS5 whole entry, looked up): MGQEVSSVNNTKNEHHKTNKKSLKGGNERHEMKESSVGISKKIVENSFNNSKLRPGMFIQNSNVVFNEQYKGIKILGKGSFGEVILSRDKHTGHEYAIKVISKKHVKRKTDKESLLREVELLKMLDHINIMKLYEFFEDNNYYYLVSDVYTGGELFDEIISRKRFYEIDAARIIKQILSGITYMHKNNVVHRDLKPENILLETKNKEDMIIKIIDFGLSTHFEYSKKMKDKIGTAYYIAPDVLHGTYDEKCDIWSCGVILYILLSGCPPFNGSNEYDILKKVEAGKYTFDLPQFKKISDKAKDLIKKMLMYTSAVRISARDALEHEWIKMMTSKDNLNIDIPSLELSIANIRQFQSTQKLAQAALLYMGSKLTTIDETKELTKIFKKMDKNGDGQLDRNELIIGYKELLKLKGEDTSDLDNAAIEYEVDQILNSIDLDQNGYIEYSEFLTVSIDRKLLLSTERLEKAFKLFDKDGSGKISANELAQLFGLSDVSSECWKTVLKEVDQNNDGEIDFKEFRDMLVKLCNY
L-lactate dehydrogenase (Plasmodium falciparum (isolate CDC / Honduras)), sequence (Q27743 whole entry, looked up): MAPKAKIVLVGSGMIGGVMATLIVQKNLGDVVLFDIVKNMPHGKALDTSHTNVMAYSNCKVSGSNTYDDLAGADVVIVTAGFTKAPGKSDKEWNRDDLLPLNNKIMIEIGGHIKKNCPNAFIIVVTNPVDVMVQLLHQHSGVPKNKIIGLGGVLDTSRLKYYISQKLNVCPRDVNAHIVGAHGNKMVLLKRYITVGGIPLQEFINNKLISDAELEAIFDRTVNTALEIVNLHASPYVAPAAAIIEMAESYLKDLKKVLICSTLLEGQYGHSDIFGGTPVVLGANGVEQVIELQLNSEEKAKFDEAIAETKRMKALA
Protein kinase 7 (PK7), Plasmodium falciparum 3D7 (PF3D7_0213400), sequence (Q7YTF7 1-343): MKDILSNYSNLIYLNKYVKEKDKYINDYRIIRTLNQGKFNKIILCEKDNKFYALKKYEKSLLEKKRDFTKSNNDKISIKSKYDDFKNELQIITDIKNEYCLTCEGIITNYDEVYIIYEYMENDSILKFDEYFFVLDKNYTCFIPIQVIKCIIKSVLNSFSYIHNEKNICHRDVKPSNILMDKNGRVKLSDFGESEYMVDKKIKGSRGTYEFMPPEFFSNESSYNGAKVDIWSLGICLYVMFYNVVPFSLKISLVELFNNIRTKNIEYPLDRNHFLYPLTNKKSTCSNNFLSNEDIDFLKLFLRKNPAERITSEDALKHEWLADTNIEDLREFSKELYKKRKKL

As for `NCCCNc1nc(Nc2ccc(C(F)(F)F)cc2F)c2c(=O)[nH]ccc2n1`, the growth inhibition in test [1] is 15%; in test [4], 95% (active). For the same molecule, the inhibition was 23% in test [2] and -1% in test [3]. Moreover, the result in test [5], in test [6], in test [7] and in test [8] was inactive.

On to `O=C(Nc1ccc(OC2CCN(Cc3ccc(F)cc3)CC2)c(Cl)c1)c1ccsc1`, for which the growth inhibition was 90% (active) in test [1] and 94% (active) in test [4]. The inhibition was 5% in test [2] and 7% in test [3]. For the same molecule, the outcome in test [5], in test [6], in test [7] and in test [8] was inactive.

In the case of `C=CCOC(=O)N1CCC(CNCc2ccc(-c3ccc(-c4nc5ccc(C(F)(F)F)cc5[nH]4)cc3)cc2)C1` (stereo not given), the growth inhibition is 98% (active) in test [1] and 103% (active) in test [4]. Moreover, the inhibition is 44% in test [2] and -2% in test [3]. The result in test [5], in test [6], in test [7] and in test [8] was inactive.

For the molecule `CC(=O)c1c(Cc2cccc(C(F)(F)F)c2)c[nH]c1C`, the figures for the growth inhibition in test [1] and in test [4] were 92% (active) and 94% (active), respectively. For the same molecule, the inhibition in test [2] was 6%; in test [3], 7%. Moreover, the outcome in test [5], in test [6], in test [7] and in test [8] was inactive.

On to `CCCCc1ccc(NC(=O)Nc2ccc3c(c2)CCNCC3)cc1`, for which the growth inhibition is 43% in test [1] and 95% (active) in test [4]. The inhibition in test [2] is 16%; in test [3], 0%. Further, the outcome in test [5], in test [6], in test [7] and in test [8] was inactive.

With `Cc1[nH]c(C)c(-c2ccc(OCc3cccc(C(F)(F)F)c3)nc2)c(=O)c1Br`, the growth inhibition was 97% (active) in test [1] and 99% (active) in test [4]. Also, the figures for the inhibition in test [2] and in test [3] were 37% and -2%, respectively. Moreover, the result in test [5], in test [6], in test [7] and in test [8] was inactive.

Consider `Cc1ccc2c(NC(=O)Nc3ccc(N(C)C)cc3)cc(C)nc2c1`, for which the growth inhibition in test [1] was 20%; in test [4] it was 98% (active). The inhibition is -6% in test [2] and 0% in test [3]. Also, the result in test [5], in test [6], in test [7] and in test [8] was inactive.

For `Cc1cccc2[nH]c(-c3cccc(-c4ccc(CNCCNC(=O)c5ccnn5C)cc4)c3)nc12`, the growth inhibition in test [1] was 100% (active); in test [4], 102% (active). The inhibition in test [2] was 21%; in test [3] it was -2%. In addition, the result in test [5], in test [6], in test [7] and in test [8] was inactive.

For the molecule `CCC1(C)CC(CCNCc2ccccc2O)(c2ccccc2OC)CCO1` (stereo not given), the growth inhibition is 93% (active) in test [1] and 94% (active) in test [4]. Also, the inhibition is 10% in test [2] and -2% in test [3]. In addition, the result in test [5], in test [6], in test [7] and in test [8] was inactive.

In the case of `O=C(O)C[C@H](NC(=O)c1cc(-c2ccc3c(c2)OCO3)no1)C(=O)O` (tested in a mixture with another compound), the growth inhibition in test [1] is -3%; in test [4], 98% (active). Further, the values for the inhibition in test [2] and in test [3] were -4% and -2%, respectively. Moreover, the result in test [5], in test [6], in test [7] and in test [8] was inactive.

For the molecule `O=C(Nc1ccc(OC2CCN(Cc3ccccc3)CC2)c(Cl)c1)c1cccs1`, the growth inhibition in test [1] was 95% (active); in test [4], 96% (active). For the same molecule, the inhibition was 2% in test [2] and 4% in test [3]. For the same molecule, the outcome in test [5], in test [6], in test [7] and in test [8] was inactive.

For `COc1cccc(-c2cc(C(=O)Nc3ccc4nc(-c5ccccc5)[nH]c4c3)[nH]n2)c1`, the growth inhibition was 65% (active) in test [1] and 100% (active) in test [4]. In addition, the inhibition was 68% (active) in test [2] and 2% in test [3]. The outcome in test [5], in test [6], in test [7] and in test [8] was inactive.

In the case of `COc1cccc2cc(C(=O)N[C@@H](CC(C)C)C(=O)NC(/C=N/NC(=O)c3ccccc3)CCc3ccccc3)oc12` (stereo not given in full), the growth inhibition in test [1] was 73% (active); in test [4], 88% (active). For the same molecule, the figures for the inhibition in test [2] and in test [3] were 8% and -3%, respectively. The outcome in test [5], in test [6], in test [7] and in test [8] was inactive.

Take `CCCC(C)N(Cc1ccc(C(C)(C)C)cc1)C(=O)c1cccc(OC)c1` (stereo not given): the growth inhibition in test [1] was 89% (active); in test [4], 100% (active). Besides, the inhibition is 9% in test [2] and 1% in test [3]. Moreover, the outcome in test [5], in test [6], in test [7] and in test [8] was inactive.

Consider `CCCSc1nc2c(c(=O)n1Cc1ccco1)C1(CCCCC1)Cc1ccccc1-2`, for which the growth inhibition was 95% (active) in test [1] and 100% (active) in test [4]. Further, the inhibition in test [2] is -1%; in test [3] it was 0%. The outcome in test [5], in test [6], in test [7] and in test [8] was inactive.

As to `CCN(c1ccccc1)S(=O)(=O)c1ccc(NC(=O)c2cc(-c3cc(C)ccc3O)n[nH]2)cc1`, the growth inhibition was 55% (active) in test [1] and 99% (active) in test [4]. In addition, the inhibition in test [2] is 49%; in test [3] it was -3%. The outcome in test [5], in test [6], in test [7] and in test [8] was inactive.

Take `CS(=O)(=O)CCNCc1cccc(-c2ccc3c(Nc4ccc(Oc5ccccc5)cc4)ccnc3c2)c1`: the growth inhibition in test [1] was 96% (active); in test [4], 101% (active). Also, the inhibition in test [2] is 18%; in test [3], 6%. Also, the outcome in test [5], in test [6], in test [7] and in test [8] was inactive.

`O=C(CCC1CCCCC1=O)c1ccccc1` (stereo not given): the growth inhibition in test [1] is 3%; in test [4] it was 91% (active). The inhibition in test [2] is 0%; in test [3], -4%. The result in test [5], in test [6], in test [7] and in test [8] was inactive.

`N#Cc1ccc(CCNc2nccc(-c3cccc(CN4CCNCC4)c3)n2)cc1`: the results for the growth inhibition in test [1] and in test [4] were -3% and 83% (active), respectively. For the same molecule, the inhibition in test [2] was 5%; in test [3], 3%. The result in test [5], in test [6], in test [7] and in test [8] was inactive.

With `Oc1ccc2[nH]c(-c3ccc(F)cc3F)nc2c1CN1CCC(O)(c2ccccc2)CC1`, the growth inhibition was 70% (active) in test [1] and 96% (active) in test [4]. Also, the inhibition in test [2] is 16%; in test [3], -2%. The result in test [5], in test [6], in test [7] and in test [8] was inactive.
